Measured values reported in PubChem BioAssay.
The source made the active and inactive calls. Unless noted, the rule behind the calls is not given here.

What was measured:
[1] = A549 cell viability effects, profiling panel, calcein-AM fluorescence, 48 h, basal (AID 1162); conditions: higher = more signal; note: test concentration not given here
[2] = adipocyte viability effects, profiling panel, cell-based, 3T3-L1 adipocytes, calcein-AM fluorescence, 48 h, basal (AID 1163); conditions: 3T3-L1 adipocytes viability, higher = more signal; note: test concentration not given here
[3] = HepG2 cell viability effects, profiling panel, calcein-AM fluorescence, 48 h, basal (AID 1164); conditions: higher = more signal; note: test concentration not given here
[4] = MM1S cell viability effects, profiling panel, calcein-AM fluorescence, 48 h, basal (AID 1165); conditions: higher = more signal;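 note: viability of MM1S multiple myeloma cells under basal unstimulated conditions; test concentration not given here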
[5] = basal RPMI8226 viability, no added stimulus, profiling panel, cell-based, calcein-AM fluorescence, 48 h, PK04 Diversity Set (AID 1166); conditions: RPMI8226 myeloma viability, higher = more signal;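 note: cells grown under basal conditions without added stimulus; test concentration not given here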
[6] = basal HepG2 mitochondrial membrane potential changes, profiling panel, cell-based, JC-1 fluorescence, 24 h, 100 nL compound (AID 1167); conditions: higher = more signal; note: test concentration not given here
[7] = basal 3T3-L1 adipocyte mitochondrial potential changes, profiling panel, cell-based, JC-1 fluorescence, 3T3-L1 adipocytes, 24 h, 100 nL compound (AID 1168); conditions: JC-1 mitochondrial fluorescence, higher = more signal, called active from +8 up or from −8 down; note: test concentration not given here
[8] = basal RPMI8226 mitochondrial membrane potential changes, profiling panel, cell-based, JC-1 fluorescence, 24 h, 100 nL compound (AID 1169); conditions: RPMI8226 myeloma, JC-1 mitochondrial potential fluorescence, higher = more signal; note: test concentration not given here
[9] = basal MM1S mitochondrial membrane potential changes, profiling panel, cell-based, JC-1 fluorescence, 24 h, 100 nL compound (AID 1170); conditions: higher = more signal; note: test concentration not given here
[10] = A549 lung cancer cell viability effects, profiling panel, resazurin fluorescence, 24 h, PK04 Diversity Set (AID 1171); conditions: higher = more signal, called active from +8 up or from −8 down; note: test concentration not given here
[11] = HepG2 liver cancer cell viability effects, profiling panel, resazurin fluorescence, 24 h, PK04 Diversity Set (AID 1172); conditions: higher = more signal; note: test concentration not given here
[12] = basal S. cerevisiae growth modulation, no modifier, primary screen, OD600, strain BY4716, 24 h, basal condition (AID 1173); conditions: OD600, 24 h, higher = more signal, called active from +8 up or from −8 down
[13] = MM1S myeloma cell viability, profiling panel, resazurin fluorescence, basal, 24 h, PK04 Diversity Set (AID 1174); conditions: higher = more signal, called active from +8 up or from −8 down;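 note: MM1S multiple myeloma cell line; test concentration not given here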
[14] = molecular target: Dihydroorotate dehydrogenase (quinone), mitochondrial (Plasmodium falciparum (isolate 3D7)) (UniProt Q08210); test: PfDHODH enzyme inhibitors, primary screen, biochemical, C-terminal His tag, absorbance 600 nm (AID 1175); conditions: DCIP absorbance 600 nm, higher = more signal, called active from +8 up or from −8 down;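 note: recombinant parasite enzyme with a five histidine tag at its C terminus; test concentration not given here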
[15] = P. aeruginosa biofilm formation inhibitors, primary screen, strain PAO1, LB-PBS medium, absorbance 600 nm (AID 1176); note: test concentration not given here; conditions: P. aeruginosa PAO1 growth/biofilm, A600, 12 h; higher = more signal
[16] = S. cerevisiae RM11-1a growth modifiers, primary screen, strain RM11-1a, OD600, basal, 24 h (AID 1177); conditions: OD600, 24 h, higher = more signal, called active from +8 up or from −8 down;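 note: cultures grown under basal conditions with no added stressor; test concentration not given here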
[17] = E. coli acrAB mutant growth effects, primary screen, E. coli filamentation inducers, strain DRC39, OD650, 24 h (AID 1178); conditions: higher = more signal, called active from +8 up or from −8 down;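 note: growth measured as culture turbidity by optical density at 650 nm; test concentration not given here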
[18] = E. coli acrAB mutant growth effects, primary screen, E. coli filamentation inducers, strain DRC39, OD650, 48 h (AID 1179);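 note: screen aims at cell division blockers that make cells filament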; conditions: E. coli DRC39 delta-acrAB growth, higher = more signal, called active from +8 up or from −8 down
[19] = RPMI8226 myeloma cell viability, profiling panel, resazurin fluorescence, basal, 24 h, PK04 Diversity Set (AID 1180); conditions: higher = more signal;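 note: RPMI8826 multiple myeloma cell line at 5000 cells per well; test concentration not given here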
[20] = molecular target: E3 ubiquitin-protein ligase XIAP (Homo sapiens) (UniProt P98170); test: XIAP binders, primary screen, biophysical, small-molecule microarray, fluorescence 635 nm (AID 1181); conditions: small-molecule microarray binding, higher = more signal;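 note: score merges 667 nm emission and signal to noise over triplicate slides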
Chain of E3 ubiquitin-protein ligase XIAP (Homo sapiens) (P98170 whole entry, looked up): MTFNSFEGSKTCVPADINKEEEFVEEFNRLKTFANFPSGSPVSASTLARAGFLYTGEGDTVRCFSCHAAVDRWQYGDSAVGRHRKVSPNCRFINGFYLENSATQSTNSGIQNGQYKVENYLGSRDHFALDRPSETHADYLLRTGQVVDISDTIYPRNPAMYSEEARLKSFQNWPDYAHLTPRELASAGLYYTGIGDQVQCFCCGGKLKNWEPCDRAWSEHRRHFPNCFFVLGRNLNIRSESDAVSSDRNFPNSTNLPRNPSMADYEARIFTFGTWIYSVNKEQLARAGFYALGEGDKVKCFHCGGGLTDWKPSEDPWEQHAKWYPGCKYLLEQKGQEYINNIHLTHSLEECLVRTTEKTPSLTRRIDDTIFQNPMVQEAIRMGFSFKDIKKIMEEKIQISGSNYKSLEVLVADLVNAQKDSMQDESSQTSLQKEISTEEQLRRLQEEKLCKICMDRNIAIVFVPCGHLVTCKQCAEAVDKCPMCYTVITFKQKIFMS

Chain of Dihydroorotate dehydrogenase (quinone), mitochondrial (Plasmodium falciparum (isolate 3D7)) (Q08210 whole entry, looked up): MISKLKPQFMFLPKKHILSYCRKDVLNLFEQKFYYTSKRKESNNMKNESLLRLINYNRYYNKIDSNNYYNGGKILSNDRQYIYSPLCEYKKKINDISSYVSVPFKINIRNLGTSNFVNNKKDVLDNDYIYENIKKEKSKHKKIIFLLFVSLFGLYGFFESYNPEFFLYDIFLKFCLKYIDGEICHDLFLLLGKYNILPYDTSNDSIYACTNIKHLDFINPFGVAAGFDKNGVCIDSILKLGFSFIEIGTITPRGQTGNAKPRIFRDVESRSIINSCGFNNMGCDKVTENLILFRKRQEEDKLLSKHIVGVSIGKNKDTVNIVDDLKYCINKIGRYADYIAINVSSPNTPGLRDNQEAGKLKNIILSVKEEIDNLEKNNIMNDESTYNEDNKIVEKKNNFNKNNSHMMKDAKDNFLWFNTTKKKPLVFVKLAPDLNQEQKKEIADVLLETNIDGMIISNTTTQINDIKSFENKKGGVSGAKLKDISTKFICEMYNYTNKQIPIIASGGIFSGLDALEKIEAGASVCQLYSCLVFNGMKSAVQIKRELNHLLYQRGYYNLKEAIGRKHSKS

SMILES	z-score [1]	z-score [2]	z-score [3]	z-score [4]	z-score [5]	z-score [6]	z-score [7]	z-score [8]	z-score [9]	z-score [10]	z-score [11]	z-score [12]	z-score [13]	composite z-score [14]	z-score [15]	z-score [16]	z-score [17]	z-score [18]	z-score [19]	composite z-score [20]
COc1ccc(C(O)C2C=CC3C(=O)N(C)C(=O)C3N2N2CCCCC2)cc1OCc1ccccc1 (centres undefined)	0.138	-0.393	-0.888	-0.25	0.0629	-1.8	-0.693 (inactive)	-0.813	0.536	2.31 (inactive)	1.06	-1.21 (inactive)	0.0046 (inactive)	1.05 (inactive)	0.779 (inactive)	1.26 (inactive)	-0.738 (inactive)	-0.811 (inactive)	-2.38	-0.0937
CCCC=C(CCC)[C@@H](NS(=O)(=O)c1cccc(C(F)(F)F)c1)c1ccc(C(=O)OC)cc1	-0.336	-0.0748	-1.07	-0.008	-0.341	-1.25	-0.413 (inactive)	0.0542	-1.04	0.206 (inactive)	1.18	0.661 (inactive)	0.179 (inactive)	-0.237 (inactive)	-0.94 (inactive)	-0.279 (inactive)	-0.0305 (inactive)	-0.0262 (inactive)	-0.16	0.0506
CC(=O)NCCCC[C@@H]1NC(=O)[C@@H]2C[C@H](C(=O)NCc3ccc(F)cc3)[C@H](c3cccc(OCCO)c3)N2C1=O	0.53	0.0222	0.64	-0.0893	-0.12	-0.0575	-0.568 (inactive)	-0.3	-0.513	-0.12 (inactive)	-0.352	0.473 (inactive)	0.0366 (inactive)	-0.79 (inactive)	0.298 (inactive)	0.625 (inactive)	-0.34 (inactive)	-0.17 (inactive)	0.168	-0.335
COC(=O)Cn1c(C(=O)N2CCCC2)cc2c1C[C@H]1CN(C(=O)c3ccccc3)[C@@](Cc3ccccc3)(C(=O)OC)[C@@H]21	-0.162	0.0052	0.513	0.875	-0.256	0.876	0.385 (inactive)	-0.0618	-1.25	0.359 (inactive)	-0.103	1.37 (inactive)	-0.694 (inactive)	0.0393 (inactive)	0.619 (inactive)	0.965 (inactive)	-0.244 (inactive)	0.172 (inactive)	-1.34	0.107
[N-]=[N+]=NCc1ccccc1C[C@@]1(C(=O)O)N=C(c2ccc(OCCCO)cc2)O[C@@H]1c1ccccc1N=[N+]=[N-]	0.593	0.0001	0.435	-1.52	-2.27	-1.58	0.428 (inactive)	-0.898	-1.31	-1.32 (inactive)	0.0549	-1 (inactive)	-1.47 (inactive)	0.313 (inactive)	0.755 (inactive)	-0.268 (inactive)	0.604 (inactive)	0.331 (inactive)	-0.876	0.0524
CCCC=C(CCC)[C@@H](NC(=O)c1ccccc1)c1ccccc1	-0.956	-0.551	0.46	-0.0621	-0.246	-3.04	0.177 (inactive)	-0.017	-1.49	0.215 (inactive)	-0.232	0.752 (inactive)	-1.01 (inactive)	-0.421 (inactive)	1.27 (inactive)	0.0321 (inactive)	0.164 (inactive)	0.475 (inactive)	0.0944	0.086
CCCCCCc1nc(-c2cc(C)c(OC)c(C)c2)cc2c1[Si](C(C)C)(C(C)C)O[C@H]2c1ccccc1	0.723	-0.185	-0.59	-0.0523	-0.942	0.201	-0.152 (inactive)	0.77	-0.683	0.732 (inactive)	0.0796	0.54 (inactive)	0.0808 (inactive)	-0.292 (inactive)	-0.334 (inactive)	0.315 (inactive)	0.609 (inactive)	0.228 (inactive)	0.219	-0.244
CC(C)=C1C(=O)C(c2ccccc2)=C2CN3C(=O)N(CCc4ccccc4)C(=O)[C@]3(Cc3ccccc3)[C@H]21	-0.778	0.66	0.0577	0.492	-0.895	-0.366	-0.623 (inactive)	-0.0727	-0.496	-0.723 (inactive)	-1.18	0.66 (inactive)	-0.692 (inactive)	0.223 (inactive)	0.178 (inactive)	0.071 (inactive)	-0.652 (inactive)	-0.295 (inactive)	-0.693	-0.122
O=C(N1CCCCC1)[C@@]1(CCS(=O)(=O)c2ccccc2)N=C(c2ccc(OCCCO)cc2)O[C@H]1c1ccccc1	-1.35	1	-1.12	-2.25	-3.55	2	-0.751 (inactive)	-0.72	-2.09	-0.908 (inactive)	0.233	0.0247 (inactive)	-2.91 (inactive)	1.05 (inactive)	-1.01 (inactive)	0.0929 (inactive)	1.33 (inactive)	0.561 (inactive)	-2.78	0.198
O=C1C2C=CC(C(O)C#Cc3ccccc3)N(Nc3ccccc3)C2C(=O)N1c1ccccc1 (centres undefined)	-0.284	-1.26	-0.374	0.0195	-0.619	-1.53	-0.869 (inactive)	-0.449	-0.41	0.0504 (inactive)	0.198	-3.55 (inactive)	-0.279 (inactive)	-0.766 (inactive)	0.875 (inactive)	0.143 (inactive)	-0.169 (inactive)	-0.143 (inactive)	0.0581	-0.189
COCCOC(=O)N1C(=O)[C@@]2(c3cc(C#CCCO)ccc31)[C@H](c1ccc(O)cc1)N1[C@H](c3ccccc3)[C@H](c3ccccc3)OC(=O)[C@H]1[C@@H]2C(=O)Nc1nc2ccccc2s1	0.615	1.62	-0.425	-0.24	-1.53	-3.45	-2.22 (inactive)	-0.684	-1.11	-0.192 (inactive)	0.484	-0.297 (inactive)	-0.617 (inactive)	0.864 (inactive)	0.485 (inactive)	0.39 (inactive)	0.438 (inactive)	-0.619 (inactive)	0.179	0.267
CCCNC(=O)[C@@H]1c2ccccc2C(=O)N(Cc2cc(F)cc(C(F)(F)F)c2)[C@H]1c1ccc(CO)cc1	1.68	1.18	-0.0223	0.168	0.563	2.07	-0.31 (inactive)	0.693	0.607	1.54 (inactive)	0.527	-1.69 (inactive)	0.919 (inactive)	-0.0769 (inactive)		-1.41 (inactive)	1.4 (inactive)	0.576 (inactive)	1.72	-0.129
COC(=O)[C@@]1(Cc2ccccc2)[C@H]2c3cc(C(=O)N4CCCC4)n(CCN4CNCC4=O)c3C[C@H]2CN1C(=O)c1ccccc1	-0.626	0.337	-0.509	0.312	0.261	-0.314	0.251 (inactive)	-0.185	-0.777	0.0269 (inactive)	0.276	0.864 (inactive)	0.327 (inactive)	-0.482 (inactive)	-0.167 (inactive)	-0.189 (inactive)	0.499 (inactive)	-0.321 (inactive)	0.742	0.414
C=CCC(OC(C)=O)[C@@H]1[C@@H](N(Cc2ccc(-c3ccccc3)cc2)C(=O)c2ccc(-c3ccccc3)cc2)c2cc(OCCCO)ccc2N1C(=O)Cc1ccc(OC)cc1 (some centres undefined)	-0.111	0.6	0.551	-0.769	-0.904	0.424	-0.972 (inactive)	-0.0615	-0.142	0.78 (inactive)	-0.149	0.335 (inactive)	0.108 (inactive)	-0.979 (inactive)	0.0429 (inactive)	-1.14 (inactive)	-0.0223 (inactive)	0.185 (inactive)	0.202	-0.0596
NC(=O)[C@H]1[C@@H]2C(=O)O[C@@H](c3ccccc3)[C@@H](c3ccccc3)N2[C@@H](c2ccc(O)cc2)[C@]12C(=O)Nc1ccc(C#CCCO)cc12	-0.191	-0.0912	0.0926	-0.664	0.0381	-1.59	-0.699 (inactive)	-0.583	0.196	-0.0774 (inactive)	-0.744	-0.383 (inactive)	-0.354 (inactive)	-0.25 (inactive)	-0.0604 (inactive)	-1.03 (inactive)	-0.847 (inactive)	-1.18 (inactive)	-0.616	0.135
COC(=O)[C@@]1(Cc2ccccc2CN=[N+]=[N-])N=C(c2ccc(OCCCO)cc2)O[C@H]1c1ccccc1N=[N+]=[N-]	-2.1	0.0397	-2.36	-2.99	-3.63	-0.00729	-0.222 (inactive)	-1.19	-2.29	-1.35 (inactive)	-0.806	1.49 (inactive)	-3.44 (inactive)	3.12 (inactive)	1.69 (inactive)	2.6 (inactive)	0.365 (inactive)	-0.762 (inactive)	-3.59	-0.0095
O=C1OCCC/C=C\[C@H]2OC34C=CCN(CCN5CCOCC5)C(=O)[C@H]3N(CCCCCO)C(=O)[C@@H]4C12 (some centres undefined)	0.739	0.216	-0.123	1.1	-0.0521	-1.04	0.348 (inactive)	0.329	-0.102	-0.254 (inactive)	-0.567	-0.0575 (inactive)	-0.193 (inactive)	0.286 (inactive)	-0.0432 (inactive)	-0.634 (inactive)	0.157 (inactive)	0.0435 (inactive)	0.0501	-0.124
